From PubChem BioAssay
The source made the active and inactive calls.

Experiments:
[1] = binders of probe aFSTL3 on microarray, primary screen, stem cell growth factor project, biochemical, small-molecule microarray, fluorescence 635/667 (AID 1064); settings: higher = more signal;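 note: measures binding of the biotinylated anti-FSTL3 antibody to printed compounds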
[2] = binders from COS7 lysate, DM2A8 probe, primary screen, torsin A project, cell lysate, small-molecule microarray, fluorescence 635/667 (AID 1065); settings: higher = more signal, COS7 lysate expressing mutant human TOR1A
[3] = binders of probe aFGF2 on microarray, primary screen, stem cell growth factor project, biochemical, small-molecule microarray, fluorescence 635/667 (AID 1067); settings: higher = more signal;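 note: measures binding of biotinylated aFGF2 protein to printed compounds on slides; z-score merges feature fluorescence and signal-to-noise across triplicate slides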
[4] = binders of probe aFGF10 on microarray, primary screen, stem cell growth factor project, biochemical, small-molecule microarray, fluorescence 635/667 (AID 1071); settings: higher = more signal;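 note: score merges 667 nm spot intensity and signal to noise from triplicate slides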
[5] = biological target: Neurogenic locus notch homolog protein 2 (Homo sapiens) (UniProt Q04721); assay: Notch2 binders on small-molecule microarrays, primary screen, biochemical, small-molecule microarray, 635 nm fluorescence, stem cell growth factors (AID 1073); settings: Notch2 binding, higher = more signal
[6] = biological target: Pro-neuregulin-1, membrane-bound isoform (Homo sapiens) (UniProt Q02297); assay: NRG1 binders on small-molecule microarrays, primary screen, psychiatric disease protein project, biochemical, small-molecule microarray, fluorescence 635/667 (AID 1075); settings: NRG1 binding, 635 nm fluorescence, higher = more signal;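 note: score combines 667 nm spot fluorescence with signal to noise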
[7] = system: Neuregulin-1 EGF-like domain; assay: binders of neuregulin-1 EGF-like domain, primary screen, biochemical, small-molecule microarray, 635 nm fluorescence (AID 1081); settings: small-molecule microarray binding, higher = more signal;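 note: binding of the protein to compounds printed on small-molecule microarray slides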
[8] = FRG1 promoter luciferase signal modulators, primary screen, FRG1 inhibition for FSHD, cell-based, C2C12 myotubes, firefly/Renilla luciferase, luminescence (AID 1084); settings: higher = more signal, called active from +8 up or from −8 down
[9] = binders of probe aFST on microarray, primary screen, stem cell growth factor project, biochemical, small-molecule microarray, fluorescence 635/667 (AID 1086); settings: higher = more signal;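 note: score merges 667 nm fluorescence with signal-to-noise of each printed compound spot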
[10] = binders of probe aHhip on microarray, primary screen, stem cell growth factor project, biochemical, small-molecule microarray, fluorescence 635/667 (AID 1087); settings: higher = more signal;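 note: score merges spot fluorescence at 667nm with spot signal to noise ratio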
[11] = system: PRMT1 (protein arginine N-methyltransferase 1); assay: PRMT1 binders on small-molecule microarrays, primary screen, biochemical, small-molecule microarray, 635 nm fluorescence (AID 1088); settings: small-molecule microarray binding, higher = more signal;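 note: binding of Prmt1 protein to compounds spotted on small-molecule microarray slides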
[12] = yeast growth modulation, basal conditions, primary screen, YJM789 clinical isolate, OD600, 24 h (AID 1089);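 note: growth of clinical yeast isolate S. cerevisiae YJM 789 seeded 1000 cells per well; test concentration not given here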; settings: S. cerevisiae YJM789 growth, higher = more signal, called active from +8 up or from −8 down
[13] = fission yeast growth modulation, primary screen, strain 972, OD600, 24 h, no modulator (AID 1090);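 note: basal condition with compound alone and no growth modifier present; test concentration not given here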; settings: S. pombe 972 growth, higher = more signal, called active from +8 up or from −8 down
[14] = S. cerevisiae growth modulation with rapamycin, primary screen, strain BY4716, OD600, 96 h (AID 1091); settings: higher = more signal, called active from +8 up or from −8 down; note: test concentration not given here
[15] = biological target: Torsin-1A-interacting protein 2 (Homo sapiens) (UniProt Q8NFQ8); assay: LULL1 binders on small-molecule microarray, primary screen, cell lysate, human LULL1 lysate, 635/667 nm fluorescence (AID 1092); settings: hLULL1 lysate binding, 635 nm fluorescence, higher = more signal;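 note: probe is lysate of COS7 cells overexpressing human LULL1; score merges per-feature 667 nm fluorescence with signal-to-noise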
[16] = E. coli growth modulation, two-sided OD650, primary screen, E. coli filamentation project, strain DRC41, 24 h (AID 1093); settings: OD650, 24 h, higher = more signal, called active from +8 up or from −8 down;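 note: MC1000 strain lacking acrAB efflux and sulA so SOS filamentation is blocked; test concentration not given here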
[17] = small-molecule microarray binders of probe aLefty2, primary screen, biochemical, biotinylated probe, 635/667 nm fluorescence (AID 1094); settings: higher = more signal;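 note: score merges spot fluorescence near 667 nm with spot signal-to-noise ratio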
[18] = system: Noggin (protein binding on small-molecule microarray); assay: Noggin binders on small-molecule microarray, primary screen, biochemical, 635/667 nm fluorescence (AID 1095); settings: 635 nm fluorescence, higher = more signal;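 note: score merges 667 nm feature fluorescence with signal to noise over triplicate slides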
[19] = biological target: Neurogenic locus notch homolog protein 3 (Homo sapiens) (UniProt Q9UM47); assay: NOTCH3 binders on small-molecule microarray, primary screen, biochemical, 635/667 nm fluorescence (AID 1096); settings: NOTCH3 binding, 635 nm fluorescence, higher = more signal
[20] = small-molecule microarray binders of probe aEGFR, primary screen, biochemical, biotinylated probe, 635/667 nm fluorescence (AID 1097); settings: higher = more signal;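 note: probe is a biotinylated anti-EGFR antibody binding compounds printed on slides; score combines fluorescence near 667 nm and signal to noise of each spot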

Chain of Torsin-1A-interacting protein 2 (Homo sapiens) (Q8NFQ8 whole entry, looked up): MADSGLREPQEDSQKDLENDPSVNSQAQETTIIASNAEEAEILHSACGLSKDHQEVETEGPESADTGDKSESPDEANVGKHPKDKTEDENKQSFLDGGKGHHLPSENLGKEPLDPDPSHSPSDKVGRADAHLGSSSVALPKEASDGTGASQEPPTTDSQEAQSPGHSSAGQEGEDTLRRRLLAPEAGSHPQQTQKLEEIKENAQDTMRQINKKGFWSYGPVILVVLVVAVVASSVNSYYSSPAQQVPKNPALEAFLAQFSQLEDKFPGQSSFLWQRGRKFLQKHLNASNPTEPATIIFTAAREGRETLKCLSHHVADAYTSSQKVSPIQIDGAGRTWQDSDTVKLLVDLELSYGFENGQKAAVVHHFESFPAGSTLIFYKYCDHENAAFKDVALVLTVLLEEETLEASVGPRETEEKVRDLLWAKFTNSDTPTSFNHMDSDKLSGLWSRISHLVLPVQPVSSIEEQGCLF
Chain of Neurogenic locus notch homolog protein 3 (Homo sapiens) (Q9UM47 whole entry, looked up): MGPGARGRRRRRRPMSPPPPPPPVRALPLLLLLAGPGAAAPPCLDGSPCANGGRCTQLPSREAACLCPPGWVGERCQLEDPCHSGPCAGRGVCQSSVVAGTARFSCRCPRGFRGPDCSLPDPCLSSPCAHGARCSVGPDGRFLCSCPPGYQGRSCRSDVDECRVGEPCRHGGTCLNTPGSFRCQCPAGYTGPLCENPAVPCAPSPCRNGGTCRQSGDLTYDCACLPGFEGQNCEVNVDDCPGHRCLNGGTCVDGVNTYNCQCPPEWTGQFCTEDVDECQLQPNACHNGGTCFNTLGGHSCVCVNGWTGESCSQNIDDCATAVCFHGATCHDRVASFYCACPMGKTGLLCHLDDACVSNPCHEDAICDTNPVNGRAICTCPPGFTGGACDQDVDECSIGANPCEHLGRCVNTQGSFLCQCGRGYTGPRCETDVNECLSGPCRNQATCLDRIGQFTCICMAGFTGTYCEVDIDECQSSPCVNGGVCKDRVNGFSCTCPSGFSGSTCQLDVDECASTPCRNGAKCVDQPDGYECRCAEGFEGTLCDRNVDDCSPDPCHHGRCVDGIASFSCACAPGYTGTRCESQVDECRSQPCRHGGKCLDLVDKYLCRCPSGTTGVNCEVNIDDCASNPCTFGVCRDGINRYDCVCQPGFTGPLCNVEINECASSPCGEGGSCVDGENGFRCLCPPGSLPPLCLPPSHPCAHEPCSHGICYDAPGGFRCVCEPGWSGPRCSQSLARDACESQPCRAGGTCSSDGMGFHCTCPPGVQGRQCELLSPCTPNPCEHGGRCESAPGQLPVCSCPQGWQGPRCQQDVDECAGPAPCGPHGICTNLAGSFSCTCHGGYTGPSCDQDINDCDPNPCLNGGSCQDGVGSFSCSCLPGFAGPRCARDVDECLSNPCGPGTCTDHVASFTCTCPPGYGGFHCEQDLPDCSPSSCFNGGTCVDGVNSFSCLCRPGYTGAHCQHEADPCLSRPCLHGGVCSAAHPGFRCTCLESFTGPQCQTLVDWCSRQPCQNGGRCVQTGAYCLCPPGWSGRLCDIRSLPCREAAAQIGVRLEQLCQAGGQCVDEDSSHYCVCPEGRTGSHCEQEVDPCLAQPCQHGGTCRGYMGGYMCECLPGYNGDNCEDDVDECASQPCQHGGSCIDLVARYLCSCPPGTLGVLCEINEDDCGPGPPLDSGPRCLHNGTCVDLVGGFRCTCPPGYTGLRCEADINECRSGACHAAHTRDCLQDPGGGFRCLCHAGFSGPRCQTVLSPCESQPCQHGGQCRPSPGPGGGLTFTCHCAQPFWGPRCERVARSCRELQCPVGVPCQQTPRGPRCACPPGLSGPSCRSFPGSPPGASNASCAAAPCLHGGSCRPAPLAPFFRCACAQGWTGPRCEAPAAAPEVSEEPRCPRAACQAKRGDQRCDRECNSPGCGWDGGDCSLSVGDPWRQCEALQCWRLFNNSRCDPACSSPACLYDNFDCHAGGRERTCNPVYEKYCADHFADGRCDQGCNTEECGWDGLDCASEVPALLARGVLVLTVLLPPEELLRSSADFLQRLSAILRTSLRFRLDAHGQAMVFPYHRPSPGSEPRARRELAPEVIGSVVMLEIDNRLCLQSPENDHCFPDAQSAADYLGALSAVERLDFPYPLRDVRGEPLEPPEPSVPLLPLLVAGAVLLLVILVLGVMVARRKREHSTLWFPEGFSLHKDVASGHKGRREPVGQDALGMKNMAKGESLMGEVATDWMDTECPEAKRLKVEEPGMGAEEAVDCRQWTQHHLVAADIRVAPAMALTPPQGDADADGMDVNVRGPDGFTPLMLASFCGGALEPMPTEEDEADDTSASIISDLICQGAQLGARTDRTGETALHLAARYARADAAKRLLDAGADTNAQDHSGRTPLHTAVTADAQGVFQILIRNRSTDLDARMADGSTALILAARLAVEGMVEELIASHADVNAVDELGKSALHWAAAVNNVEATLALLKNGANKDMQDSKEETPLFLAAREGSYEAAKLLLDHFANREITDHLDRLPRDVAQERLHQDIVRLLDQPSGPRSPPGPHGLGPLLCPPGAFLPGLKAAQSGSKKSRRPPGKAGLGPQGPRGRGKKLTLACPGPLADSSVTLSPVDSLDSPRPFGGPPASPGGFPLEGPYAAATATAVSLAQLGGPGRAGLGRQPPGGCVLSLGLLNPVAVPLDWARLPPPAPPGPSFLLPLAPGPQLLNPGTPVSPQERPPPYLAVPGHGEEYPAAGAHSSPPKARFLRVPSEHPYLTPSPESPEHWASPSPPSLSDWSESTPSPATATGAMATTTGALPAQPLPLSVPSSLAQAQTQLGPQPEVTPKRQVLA
Chain of Pro-neuregulin-1, membrane-bound isoform (Homo sapiens) (Q02297 whole entry, looked up, the tested form may be a part, canonical isoform): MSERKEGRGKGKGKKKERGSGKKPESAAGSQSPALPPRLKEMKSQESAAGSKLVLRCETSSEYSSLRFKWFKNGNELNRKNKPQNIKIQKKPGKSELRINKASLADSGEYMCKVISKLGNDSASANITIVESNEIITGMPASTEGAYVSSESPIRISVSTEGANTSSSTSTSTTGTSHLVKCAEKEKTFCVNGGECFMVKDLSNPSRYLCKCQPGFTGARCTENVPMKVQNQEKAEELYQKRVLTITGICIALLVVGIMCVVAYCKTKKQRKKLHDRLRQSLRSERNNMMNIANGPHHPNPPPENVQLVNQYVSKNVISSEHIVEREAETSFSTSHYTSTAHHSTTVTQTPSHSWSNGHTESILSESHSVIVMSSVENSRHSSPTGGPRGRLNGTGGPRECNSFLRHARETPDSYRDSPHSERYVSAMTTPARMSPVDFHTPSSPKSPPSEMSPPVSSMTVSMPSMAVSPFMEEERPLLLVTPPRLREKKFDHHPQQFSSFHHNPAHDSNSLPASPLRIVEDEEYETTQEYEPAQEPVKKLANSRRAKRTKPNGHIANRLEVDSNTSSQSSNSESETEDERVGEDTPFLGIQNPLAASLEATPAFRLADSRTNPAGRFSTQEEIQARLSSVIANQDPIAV

## NC(=O)NCC#Cc1ccc2c(c1)[C@]1(C(=O)N2)[C@H](c2ccccc2OCCO)N2[C@H](c3ccccc3)[C@H](c3ccccc3)OC(=O)[C@H]2[C@@H]1C(=O)O
[1]
  composite z-score: 0.129
[2]
  composite z-score: 0.443
[3]
  composite z-score: -0.0383
[4]
  composite z-score: -0.0167
[5]
  composite z-score: -0.243
[6]
  composite z-score: 1.11
[7]
  composite z-score: -0.0034
[8]
  z-score: 0.233 (inactive)
[9]
  composite z-score: -0.362
[10]
  composite z-score: -0.438
[11]
  composite z-score: 0.507
[12]
  z-score: 0.798 (inactive)
[13]
  z-score: -0.602 (inactive)
[14]
  z-score: -0.675 (inactive)
[15]
  composite z-score: 1.31
[16]
  z-score: 1.4 (inactive)
[17]
  composite z-score: -0.0201
[18]
  composite z-score: 0.192
[19]
  composite z-score: -0.199
[20]
  composite z-score: -0.185

## CC(C)NC(=O)[C@@]1(c2ccc([N+](=O)[O-])cc2)CC(=O)N(C2CCCCC2)[C@@H]1c1ccc(CO)cc1
[1]
  composite z-score: -0.903
[2]
  composite z-score: 1.08
[3]
  composite z-score: 0.0584
[4]
  composite z-score: 0.817
[5]
  composite z-score: 0.261
[6]
  composite z-score: 1.69
[7]
  composite z-score: 1.35
[8]
  z-score: -0.629 (inactive)
[9]
  composite z-score: -0.114
[10]
  composite z-score: -0.172
[11]
  composite z-score: 1.54
[12]
  z-score: 0.359 (inactive)
[13]
  z-score: 0.52 (inactive)
[14]
  z-score: -0.55 (inactive)
[15]
  composite z-score: 2.85
[16]
  z-score: 1.07 (inactive)
[17]
  composite z-score: -0.271
[18]
  composite z-score: 1.77
[19]
  composite z-score: 1.07
[20]
  composite z-score: -0.296

## C=C(C(=O)CC[C@H](OC(=O)c1ccccc1-c1ccccc1C(=O)O)c1cccc(OCCO)c1)C(C)C
[1]
  composite z-score: -0.337
[2]
  composite z-score: -0.062
[3]
  composite z-score: -0.109
[4]
  composite z-score: 0.211
[5]
  composite z-score: -0.275
[6]
  composite z-score: 0.262
[7]
  composite z-score: 0.0799
[8]
  z-score: -0.0752 (inactive)
[9]
  composite z-score: -0.224
[10]
  composite z-score: -0.134
[11]
  composite z-score: 0.0697
[12]
  z-score: 0.521 (inactive)
[13]
  z-score: -0.561 (inactive)
[14]
  z-score: -0.518 (inactive)
[15]
  composite z-score: -0.138
[16]
  z-score: -0.164 (inactive)
[17]
  composite z-score: -0.191
[18]
  composite z-score: 0.437
[19]
  composite z-score: 0.324
[20]
  composite z-score: -0.18

## CCCCCN1CC=CC23O[C@@H]4/C=C\CCCOC(=O)C4[C@H]2C(=O)N(C(C)CO)[C@@H]3C1=O (stereo not given in full)
[1]
  composite z-score: 0.378
[2]
  composite z-score: -1.3
[3]
  composite z-score: -0.219
[4]
  composite z-score: -0.756
[5]
  composite z-score: -0.814
[6]
  composite z-score: 1.15
[7]
  composite z-score: 1.16
[8]
  z-score: -0.508 (inactive)
[9]
  composite z-score: -0.738
[10]
  composite z-score: -0.399
[11]
  composite z-score: 1.14
[12]
  z-score: -0.145 (inactive)
[13]
  z-score: -1.52 (inactive)
[14]
  z-score: -0.744 (inactive)
[15]
  composite z-score: 1.86
[16]
  z-score: 0.815 (inactive)
[17]
  composite z-score: -0.125
[18]
  composite z-score: -1.33
[19]
  composite z-score: -0.365
[20]
  composite z-score: -0.213

## COC(=O)[C@@]1(Cc2ccc(F)cc2)[C@H]2c3cc(C(=O)N4CCCC4)n(CCc4c[nH]c5ccccc45)c3C[C@H]2CN1C(=O)c1ccccc1
[1]
  composite z-score: 0.484
[2]
  composite z-score: 0.246
[3]
  composite z-score: 0.0869
[4]
  composite z-score: 0.439
[5]
  composite z-score: 1.62
[6]
  composite z-score: 2.06
[7]
  composite z-score: 1.22
[8]
  z-score: -2.21 (inactive)
[9]
  composite z-score: 1.05
[10]
  composite z-score: 0.245
[11]
  composite z-score: 1.38
[12]
  z-score: 0.519 (inactive)
[13]
  z-score: 1.68 (inactive)
[14]
  z-score: 7.25 (inactive)
[15]
  composite z-score: 3.42
[16]
  z-score: -1.3 (inactive)
[17]
  composite z-score: 0.323
[18]
  composite z-score: 0.462
[19]
  composite z-score: 1.01
[20]
  composite z-score: 0.0688

## CC(=O)N1CC2(CC2)CC1c1ccccc1 (stereo not given)
[1]
  composite z-score: 0.392
[2]
  composite z-score: 1.04
[3]
  composite z-score: -0.14
[4]
  composite z-score: 0.242
[5]
  composite z-score: 0.437
[6]
  composite z-score: 0.163
[7]
  composite z-score: 0.413
[8]
  z-score: 2.2 (inactive)
[9]
  composite z-score: 0.661
[10]
  composite z-score: 0.533
[11]
  composite z-score: 0.594
[12]
  z-score: -0.999 (inactive)
[13]
  z-score: 0.661 (inactive)
[14]
  z-score: 0.218 (inactive)
[15]
  composite z-score: 1.19
[16]
  z-score: 0.0425 (inactive)
[17]
  composite z-score: 0.0423
[18]
  composite z-score: 0.423
[19]
  composite z-score: 0.251
[20]
  composite z-score: 0.0986

## COc1ccc([Si](C)(C)[C@@H]2[C@@H](CCO)O[C@]3(C(=O)N(Cc4cccc(NC(=O)[C@H](C)O)c4)c4ccccc43)[C@H]2C)cc1
[1]
  composite z-score: -0.328
[2]
  composite z-score: 0.263
[3]
  composite z-score: -0.053
[4]
  composite z-score: 1.23
[5]
  composite z-score: 0.487
[6]
  composite z-score: 1.07
[7]
  composite z-score: 1.14
[8]
  z-score: -3.53 (inactive)
[9]
  composite z-score: 0.146
[10]
  composite z-score: -0.249
[11]
  composite z-score: 1.54
[12]
  z-score: 1.84 (inactive)
[13]
  z-score: 0.193 (inactive)
[14]
  z-score: 34.6 (active)
[15]
  composite z-score: 2.84
[16]
  z-score: -0.327 (inactive)
[17]
  composite z-score: -0.159
[18]
  composite z-score: 0.474
[19]
  composite z-score: 0.662
[20]
  composite z-score: -0.152

## Cc1ccccc1C(O)C1C=CC2C(=O)NC(=O)C2N1Nc1ccccn1 (stereo not given)
[1]
  composite z-score: 0.888
[2]
  composite z-score: 0.127
[3]
  composite z-score: -0.129
[4]
  composite z-score: 0.0133
[5]
  composite z-score: 0.135
[6]
  composite z-score: 0.401
[7]
  composite z-score: -0.0441
[8]
  z-score: 1.08 (inactive)
[9]
  composite z-score: -0.0817
[10]
  composite z-score: -0.134
[11]
  composite z-score: 0.049
[12]
  z-score: 0.833 (inactive)
[13]
  z-score: 0.459 (inactive)
[14]
  z-score: 0.0715 (inactive)
[15]
  composite z-score: 1.6
[16]
  z-score: -0.957 (inactive)
[17]
  composite z-score: 0.0361
[18]
  composite z-score: 0.232
[19]
  composite z-score: -0.308
[20]
  composite z-score: 0.092

## C=C(COC)/C(=C/C[C@H](OC(=O)c1ccncc1)c1ccccc1OCCO)c1cc(C(=O)OC)ccc1OC
[1]
  composite z-score: -0.457
[2]
  composite z-score: 0.562
[3]
  composite z-score: -0.167
[4]
  composite z-score: 0.67
[5]
  composite z-score: 0.302
[6]
  composite z-score: 1.16
[7]
  composite z-score: 0.869
[8]
  z-score: -0.872 (inactive)
[9]
  composite z-score: 0.431
[10]
  composite z-score: -0.442
[11]
  composite z-score: 1.44
[12]
  z-score: -0.819 (inactive)
[13]
  z-score: -0.925 (inactive)
[14]
  z-score: -0.498 (inactive)
[15]
  composite z-score: 2.65
[16]
  z-score: 0.0572 (inactive)
[17]
  composite z-score: -0.157
[18]
  composite z-score: 1.23
[19]
  composite z-score: 1.04
[20]
  composite z-score: 0.146

## C=CCC(OC(C)=O)[C@@H]1[C@@H](N(Cc2ccc(-c3cccc(C(F)(F)F)c3)o2)C(=O)Cc2ccc(OC)cc2)c2cc(OCCCO)ccc2N1C(=O)c1ccc(-c2ccccc2)cc1 (stereo not given in full)
[1]
  composite z-score: -0.124
[2]
  composite z-score: 0.004
[3]
  composite z-score: -0.0796
[4]
  composite z-score: 0.0554
[5]
  composite z-score: -0.57
[6]
  composite z-score: 0.168
[7]
  composite z-score: 0.0604
[8]
  z-score: -0.461 (inactive)
[9]
  composite z-score: 0.214
[10]
  composite z-score: 0.382
[11]
  composite z-score: 0.62
[12]
  z-score: 0.282 (inactive)
[13]
  z-score: 0.297 (inactive)
[14]
  z-score: 0.322 (inactive)
[15]
  composite z-score: 0.442
[16]
  z-score: -0.936 (inactive)
[17]
  composite z-score: -0.0436
[18]
  composite z-score: -0.478
[19]
  composite z-score: -0.449
[20]
  composite z-score: -0.146
